Data reported in PubChem BioAssay AID602429 (Sanford-Burnham Center for Chemical Genomics, 2012).
Out of some 360,000 compounds screened, about 1,200 (0.33%) were called active. The sample as a whole holds a higher share of actives than the screen did. A number with no mark means an inactive call. No stated cut-off is given here; in the data, active means inhibition above about 37%; inactive means the rest.

The compounds below were run against Small ubiquitin-related modifier 1 (Homo sapiens) (UniProt P63165) (assay: SUMO1 binding to interaction partners, disruption – biochemical, uHTS, primary screen (AID 602429)). Details: SUMO1 binding to a labelled peptide, TR-FRET, 1 h; at 20 µM; active compounds read high.
Sequence of Small ubiquitin-related modifier 1 (Homo sapiens) (P63165 whole entry, looked up): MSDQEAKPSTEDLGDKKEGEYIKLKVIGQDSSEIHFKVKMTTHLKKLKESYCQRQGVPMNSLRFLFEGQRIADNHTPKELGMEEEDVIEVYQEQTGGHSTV
`COc1cccc(N2C(=O)NC(=O)/C(=C\c3ccc([N+](=O)[O-])s3)C2=O)c1` was tested, and the inhibition was 38.1% (active). `Cc1nn(Cc2ccccc2Cl)c(Cl)c1C(=O)OC(C(=O)NC(N)=O)C(C)C` (stereo not given) was tested, and the inhibition was -1.52%. For `COc1ccc(N2C(=O)/C(=C/c3ccco3)C(=O)NC2=S)cc1`, the inhibition was 88.7% (active). `COC(=O)C1=C(c2cc3ccccc3s2)C[C@@H]2CC[C@H]1N2C(=O)NCc1cccc2ccccc12` showed an inhibition of 5.43%. Compound `O=C1NC(=O)C(CCOc2ccccc2)(CCc2ccccc2)C(=O)N1` has an inhibition of -4.22%. Compound `CCCCCn1c(=O)c(C(=O)Nc2c(C)n(C)n(-c3ccccc3)c2=O)c(O)c2ccccc21` has an inhibition of 4.99%. In the case of `C=C(C)C1(CCCC)C(=O)NC(=S)NC1=O`, the inhibition is reported as 6.06%. In the case of `CC(=O)N(C1=NCCCS1)c1ccccc1F`, the inhibition is reported as -2.29%. In the case of `C[C@H]1CN([C@@H](C)CO)C(=O)CCCn2nncc2CO[C@H]1CN(C)C(=O)Oc1cccc2ccccc12`, the inhibition is reported as 0.0734%. Work on `CCCn1c(C(=O)c2ccccc2OC)nc2ccccc21` yielded an inhibition of -1.49%.
